{
  "source": "PubChem BioAssay",
  "key": {"[1]": {"experiment": "EMT-state selective cytotoxicity in co-culture – imaging, PC-3E GFP, TEM4-18 mCherry, primary screen (AID 1345086);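 as to all read-outs here: cells exposed to compound for 72 h before imaging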;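 as to red/green cell ratio (normalised): normalised mesenchymal count divided by normalised epithelial count so high means epithelial killing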", "conditions": "PC-3E GFP / TEM4-18 mCherry co-culture, imaging cell counts, at 1 µM; for red/green cell ratio (normalised): actives lie on both sides"}, "[2]": {"experiment": "viability loss with induced miR-34 in A549 – imaging, A549 dox-inducible miR-34, nuclei and caspase counts, primary screen (AID 1347080;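 active = compounds whose cell count with miR-34 switched on is under 0.7 times the count with it off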)", "conditions": "A549 miR-34 inducible, Hoechst nuclei count, 48 h"}, "[3]": {"experiment": "P. berghei load reduction in hepatocytes – cell-based, HepG2, luciferase luminescence, HepG2 viability, primary screen (AID 624349; in the data active = parasite load remaining mostly below about 12%, no sharp cut-off; inactive = mostly above about 10%;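 also: 100% = mean of DMSO negative control wells on the same plate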)", "conditions": "P. berghei liver stage in HepG2, luciferase luminescence, concentration not given here; parasite load remaining: stronger effect = lower value; viability: measured here: HepG2 viability without parasites"}, "[4]": {"tested_on": "Aerobactin synthetase IucA (Klebsiella pneumoniae hvKP1)", "experiment": "IucA enzyme inhibition, primary screen, biochemical, Spectrum library (AID 1346200; call rule not given here;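 also: 100% = wells without compound and 0% = wells lacking enzyme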)", "conditions": "malachite green pyrophosphate, A620, at 8 µM, stronger effect = lower value"}, "[5]": {"target": "NAD(+) hydrolase SARM1 (Homo sapiens) (UniProt Q6SZW1)", "sequence (Q6SZW1 whole entry, looked up)": "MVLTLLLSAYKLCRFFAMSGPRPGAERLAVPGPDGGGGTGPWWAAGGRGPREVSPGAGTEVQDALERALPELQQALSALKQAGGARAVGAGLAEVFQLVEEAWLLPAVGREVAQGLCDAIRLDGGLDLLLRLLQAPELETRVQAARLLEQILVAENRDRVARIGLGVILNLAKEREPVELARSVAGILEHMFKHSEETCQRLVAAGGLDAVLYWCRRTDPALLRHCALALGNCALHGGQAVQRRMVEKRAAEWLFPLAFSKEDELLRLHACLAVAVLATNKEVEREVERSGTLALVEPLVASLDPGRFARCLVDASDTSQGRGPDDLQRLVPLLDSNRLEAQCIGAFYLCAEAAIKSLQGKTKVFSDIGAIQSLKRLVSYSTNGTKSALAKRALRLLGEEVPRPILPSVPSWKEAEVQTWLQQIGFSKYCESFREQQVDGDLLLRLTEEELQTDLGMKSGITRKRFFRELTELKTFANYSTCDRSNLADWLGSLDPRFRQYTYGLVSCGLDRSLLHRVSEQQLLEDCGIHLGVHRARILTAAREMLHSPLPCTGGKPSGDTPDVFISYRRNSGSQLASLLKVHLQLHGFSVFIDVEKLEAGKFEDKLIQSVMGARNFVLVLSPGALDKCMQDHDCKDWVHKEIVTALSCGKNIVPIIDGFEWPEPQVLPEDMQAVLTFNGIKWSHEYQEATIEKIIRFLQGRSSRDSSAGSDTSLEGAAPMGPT", "experiment": "blocking NAD cleavage by SARM1 SAM-TIR – cell lysate, NAD-Glo luminescence (AID 1508614;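 active = compound whose remaining NAD level is above about 45 nM, limit read from the data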)", "conditions": "SAM-TIR HEK293T lysate NADase, at 1 µM, stronger effect = higher value"}, "[6]": {"experiment": "MELAS cybrid and Rieske KO viability enhancers – cell-based, MELAS cybrids, Rieske KO mouse fibroblasts, CellTiter-Glo, primary screen (AID 1508586;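 active = mean z-score across replicates of 1.96 or higher in either the MELAS or the Rieske mutant cell line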;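 also: z relative to plate mean and SD of compound and empty wells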)", "conditions": "low glucose"}, "[7]": {"target": "Mitogen-activated protein kinase 7 (Homo sapiens) (UniProt Q13164)", "sequence (Q13164 whole entry, looked up, the tested form may be a part)": "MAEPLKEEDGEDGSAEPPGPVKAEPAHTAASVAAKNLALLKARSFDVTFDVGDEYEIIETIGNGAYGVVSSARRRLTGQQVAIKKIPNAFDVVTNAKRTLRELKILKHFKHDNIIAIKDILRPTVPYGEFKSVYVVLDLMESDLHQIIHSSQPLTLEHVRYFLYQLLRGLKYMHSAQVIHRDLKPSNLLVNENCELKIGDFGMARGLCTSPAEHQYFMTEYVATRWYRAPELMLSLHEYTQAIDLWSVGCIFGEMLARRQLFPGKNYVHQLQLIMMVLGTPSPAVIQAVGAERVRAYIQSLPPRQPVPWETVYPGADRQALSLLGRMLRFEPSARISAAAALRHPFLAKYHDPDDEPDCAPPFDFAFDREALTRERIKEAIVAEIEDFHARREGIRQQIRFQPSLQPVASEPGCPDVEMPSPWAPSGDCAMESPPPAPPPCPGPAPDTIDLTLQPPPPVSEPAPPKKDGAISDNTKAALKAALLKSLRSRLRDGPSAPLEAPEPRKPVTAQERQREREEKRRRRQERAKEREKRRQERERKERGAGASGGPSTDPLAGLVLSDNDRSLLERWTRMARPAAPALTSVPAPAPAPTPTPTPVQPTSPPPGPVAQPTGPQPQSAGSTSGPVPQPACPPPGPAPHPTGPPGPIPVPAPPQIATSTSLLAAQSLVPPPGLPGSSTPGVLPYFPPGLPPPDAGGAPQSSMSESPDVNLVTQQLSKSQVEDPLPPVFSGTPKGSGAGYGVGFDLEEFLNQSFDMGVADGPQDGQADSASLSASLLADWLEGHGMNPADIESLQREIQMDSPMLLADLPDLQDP", "experiment": "Gal4-ERK5 driven luciferase induction – cell-based, HTS, primary screen (AID 1508626;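 active = luciferase signal above three times the same-plate solvent-only control wells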;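 also: luciferase driven by Gal4-ERK5 fusion binding five Gal4 sites before minimal TATA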)", "conditions": "HeLa Gal4-ERK5 transactivation, 18 h, at 5 µM, stronger effect = higher value"}, "[8]": {"experiment": "galactose survival enhancers in mitochondrial complex I cybrids – cell-based, galactose medium, ATP luminescence, primary screen (AID 1645843;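 active = z-score of at least 1.8 in each of two replicates, scored against plate mean and spread of sample wells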;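 also: positive z means more ATP and so rescue of galactose-driven cybrid death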)", "conditions": "complex I mutant cybrid cells, 72 h, stronger effect = higher value"}, "[9]": {"experiment": "blockers of polyQ-driven CASP3 activation – cell-based (AID 1583)", "conditions": "polyglutamine-induced caspase-3 activation, cell assay; stronger effect = higher value; concentration not given here"}, "[10]": {"experiment": "yeast 75Q aggregation reduction – 75Q-TubU reporter (AID 1593)", "conditions": "Yeast 75Q polyglutamine aggregation reporter"}, "[11]": {"experiment": "restoration of touch response, mutant HTT neurons – whole organism, C. elegans mechanosensory neurons, N-terminal huntingtin (AID 1599)", "conditions": "C. elegans polyQ-huntingtin mechanosensory neurons, stronger effect = higher value"}, "[12]": {"experiment": "blockers of cytochrome c efflux from mitochondria – biochemical, purified mitochondria (AID 1603);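 also: mouse liver mitochondria challenged with calcium chloride; signal normalized to the plate average as 100%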", "conditions": "stronger effect = lower value"}, "[13]": {"experiment": "polyglutamine aggregate formation blockers (AID 1604)", "conditions": "polyglutamine-induced protein aggregation inhibition assay; stronger effect = higher value; tested at 2.5 µM"}, "[14]": {"experiment": "glutamate transport activators, MN-1 cells, MN-1 cell line (AID 1612);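 also: tested at 1 µM final; 0% = mean of DMSO vehicle wells on each plate; positive means more glutamate uptake than control and negative means less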", "conditions": "MN-1 motor neuron cells, stronger effect = higher value"}, "[15]": {"experiment": "GFP-Q80 aggregate reduction, neuronal-like cells, cell-based, NGF-treated PC12, GFPQ80 (AID 1614);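 also: lower means fewer inclusions and 0 means no inclusions at all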", "conditions": "PC12 NGF-treated GFP-polyQ80 inclusion reduction"}, "[16]": {"experiment": "75Q-TubH aggregate inhibition, S. cerevisiae, yeast (AID 1616)", "conditions": "S. cerevisiae 75Q-TubH polyglutamine aggregation suppression; stronger effect = higher value"}, "[17]": {"conditions": "measured here: epithelial PC-3E GFP cell survival"}, "[18]": {"conditions": "measured here: mesenchymal TEM4-18 mCherry cell survival"}, "[19]": {"conditions": "measured here: relative caspase fold change +Dox/-Dox"}, "[20]": {"conditions": "measured here: total cells with miR-34 induction, stronger effect = lower value"}, "[21]": {"conditions": "measured here: total cells without miR-34 induction"}, "[22]": {"conditions": "MELAS cybrid survival, CellTiter-Glo 48 h, stronger effect = higher value"}, "[23]": {"conditions": "Rieske KO mouse fibroblast survival, CellTiter-Glo 72 h"}},
  "note": "For part of these data: Measured potencies and affinities stand elsewhere. Active and inactive are the calls of the source.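 The calls were made as follows, unless noted: active = compounds killing one labelled cell type while sparing the other, by normalised counts and ratio limits, not self-fluorescent; inactive = the rest.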",
  "data": [
    {"smiles": "OCC(O)[C@H]1O[C@@H]2O[C@H](C(Cl)(Cl)Cl)O[C@@H]2[C@H]1O", "note": "(stereo partly drawn)", "values": [
      {"measurement": "red/green cell ratio (normalised)", "setting": "[1]", "value": "0.83 (inactive)"},
      {"measurement": "normalised cell number", "setting": "[1]; [17]", "value": 1.02},
      {"measurement": "normalised cell number", "setting": "[1]; [18]", "value": 0.85},
      {"measurement": "fold change", "setting": "[2]; stronger effect = lower value", "value": "0.871 (inactive)"},
      {"measurement": "fold change", "setting": "[2]; [19]", "value": 0.819},
      {"measurement": "cell count", "setting": "[2]; [20]", "value": 8180},
      {"measurement": "cell count", "setting": "[2]; [21]", "value": 9390}
    ]},
    {"smiles": "C=C(C)C1CNC(C(=O)O)C1CC(=O)O", "note": "(stereo not drawn)", "values": [
      {"measurement": "parasite load remaining", "setting": "[3]", "value": "103% (inactive)"},
      {"measurement": "viability", "setting": "[3]", "value": 86.2, "unit": "%"},
      {"measurement": "red/green cell ratio (normalised)", "setting": "[1]", "value": "0.79 (inactive)"},
      {"measurement": "normalised cell number", "setting": "[1]; [17]", "value": 0.92},
      {"measurement": "normalised cell number", "setting": "[1]; [18]", "value": 0.73},
      {"measurement": "activity remaining", "setting": "[4]", "value": "96.1% (inactive)"}
    ]},
    {"smiles": "C=CCN=C=S", "values": [
      {"measurement": "red/green cell ratio (normalised)", "setting": "[1]", "value": "0.88 (inactive)"},
      {"measurement": "normalised cell number", "setting": "[1]; [17]", "value": 1.07},
      {"measurement": "normalised cell number", "setting": "[1]; [18]", "value": 0.93},
      {"measurement": "fold change", "setting": "[2]; stronger effect = lower value", "value": "1.01 (inactive)"},
      {"measurement": "fold change", "setting": "[2]; [19]", "value": 0.842},
      {"measurement": "cell count", "setting": "[2]; [20]", "value": 7390},
      {"measurement": "cell count", "setting": "[2]; [21]", "value": 7280},
      {"measurement": "remaining NAD", "setting": "[5]", "value": "10 nM (inactive)"}
    ]},
    {"smiles": "COc1cc2c3cc1Oc1c(OC)c(OC)cc4c1[C@@H](Cc1cccc(c1)Oc1ccc(c(O)c1)C[C@@H]3N(C)CC2)N(C)CC4", "values": [
      {"measurement": "parasite load remaining", "setting": "[3]", "value": "114% (inactive)"},
      {"measurement": "viability", "setting": "[3]", "value": 67.7, "unit": "%"},
      {"measurement": "red/green cell ratio (normalised)", "setting": "[1]", "value": "1.03 (inactive)"},
      {"measurement": "normalised cell number", "setting": "[1]; [17]", "value": 0.83},
      {"measurement": "normalised cell number", "setting": "[1]; [18]", "value": 0.86},
      {"measurement": "activity remaining", "setting": "[4]", "value": "112% (inactive)"}
    ]},
    {"smiles": "C[C@H]1O[C@H](OC2[C@@H](O)[C@@H](O)C(O)[C@H](O)[C@H]2O)[C@@H](N)C[C@@H]1N=C(N)C(=O)O", "note": "(stereo partly drawn)", "values": [
      {"measurement": "parasite load remaining", "setting": "[3]", "value": "61.4% (inactive)"},
      {"measurement": "viability", "setting": "[3]", "value": 141, "unit": "%"},
      {"measurement": "red/green cell ratio (normalised)", "setting": "[1]", "value": "1.07 (inactive)"},
      {"measurement": "normalised cell number", "setting": "[1]; [17]", "value": 1},
      {"measurement": "normalised cell number", "setting": "[1]; [18]", "value": 1.07},
      {"measurement": "fold change", "setting": "[2]; stronger effect = lower value", "value": "0.847 (inactive)"},
      {"measurement": "fold change", "setting": "[2]; [19]", "value": 1.18},
      {"measurement": "cell count", "setting": "[2]; [20]", "value": 8950},
      {"measurement": "cell count", "setting": "[2]; [21]", "value": 10600},
      {"measurement": "z-score", "setting": "[6]; [22]", "value": "-0.576 (inactive)"},
      {"measurement": "z-score", "setting": "[6]; [23]", "value": -0.393},
      {"measurement": "luciferase signal", "setting": "[7]", "value": "128 AU (inactive)"},
      {"measurement": "z-score", "setting": "[8]", "value": "0.075 (inactive)"}
    ]},
    {"smiles": "CC[C@H]1CN2CCC1C[C@@H]2[C@@H](O)c1ccnc2ccc(OC)cc12", "note": "(stereo partly drawn)", "values": [
      {"measurement": "inhibition", "setting": "[9]", "value": -3.48, "unit": "%"},
      {"measurement": "score", "setting": "[10]", "value": 1.22},
      {"measurement": "rescue above control", "setting": "[11]", "value": -8.65},
      {"measurement": "cytochrome c release ratio", "setting": "[12]", "value": 0.67},
      {"measurement": "inhibition of aggregation", "setting": "[13]", "value": 32.5, "unit": "%"},
      {"measurement": "glutamate uptake change", "setting": "[14]", "value": 1.44, "unit": "%"},
      {"measurement": "inclusion score", "setting": "[15]", "value": 2},
      {"measurement": "aggregation suppression score", "setting": "[16]", "value": 1.35},
      {"measurement": "parasite load remaining", "setting": "[3]", "value": "20% (inactive)"},
      {"measurement": "viability", "setting": "[3]", "value": 79.3, "unit": "%"},
      {"measurement": "red/green cell ratio (normalised)", "setting": "[1]", "value": "0.99 (inactive)"},
      {"measurement": "normalised cell number", "setting": "[1]; [17]", "value": 1.01},
      {"measurement": "normalised cell number", "setting": "[1]; [18]", "value": 1},
      {"measurement": "activity remaining", "setting": "[4]", "value": "117% (inactive)"}
    ]},
    {"smiles": "Cc1cc(OC(=O)N2CCCCC2)c(C(C)C)cc1[N+](C)(C)C", "values": [
      {"measurement": "red/green cell ratio (normalised)", "setting": "[1]; counts scaled to control wells, 1 = unselective", "value": "0.97 (inactive)"},
      {"measurement": "normalised cell number", "setting": "[1]; [17]", "value": 1.16},
      {"measurement": "normalised cell number", "setting": "[1]; [18]", "value": 1.13},
      {"measurement": "activity remaining", "setting": "[4]", "value": "125% (inactive)"},
      {"measurement": "luciferase signal", "setting": "[7]", "value": "48 AU (inactive)"}
    ]},
    {"smiles": "CC(C)(N)Cc1ccccc1", "values": [
      {"measurement": "parasite load remaining", "setting": "[3]", "value": "7.56% (inactive)"},
      {"measurement": "viability", "setting": "[3]", "value": 113, "unit": "%"},
      {"measurement": "red/green cell ratio (normalised)", "setting": "[1]", "value": "0.91 (inactive)"},
      {"measurement": "normalised cell number", "setting": "[1]; [17]", "value": 1.06},
      {"measurement": "normalised cell number", "setting": "[1]; [18]", "value": 0.97},
      {"measurement": "fold change", "setting": "[2]; stronger effect = lower value", "value": "0.89 (inactive)"},
      {"measurement": "fold change", "setting": "[2]; [19]", "value": 4.46},
      {"measurement": "cell count", "setting": "[2]; [20]", "value": 11900},
      {"measurement": "cell count", "setting": "[2]; [21]", "value": 13300},
      {"measurement": "z-score", "setting": "[6]; [22]", "value": "-0.229 (inactive)"},
      {"measurement": "z-score", "setting": "[6]; [23]", "value": -0.552},
      {"measurement": "luciferase signal", "setting": "[7]", "value": "64 AU (inactive)"}
    ]},
    {"smiles": "C=C/C=C\\CC1=C[C@@H](OC(=O)[C@@H]2[C@@H](C=C(C)C)C2(C)C)CC1=O", "values": [
      {"measurement": "red/green cell ratio (normalised)", "setting": "[1]", "value": "0.66 (inactive)"},
      {"measurement": "normalised cell number", "setting": "[1]; [17]", "value": 1.35},
      {"measurement": "normalised cell number", "setting": "[1]; [18]", "value": 0.89},
      {"measurement": "fold change", "setting": "[2]; stronger effect = lower value", "value": "0.949 (inactive)"},
      {"measurement": "fold change", "setting": "[2]; [19]", "value": 1.14},
      {"measurement": "cell count", "setting": "[2]; [20]", "value": 8080},
      {"measurement": "cell count", "setting": "[2]; [21]", "value": 8520}
    ]}
  ]
}
